Entries with a potency or affinity are not part of this list. A number with no mark means an inactive call. The rule behind the calls is not given here. Peptide text beside a SMILES is read from it.
conditions: Ebola virus entry assay, green fluorescence channel
Note: 0% is about no effect.

In order of rising efficacy:
1. O=C1O[C@H]([C@@H](O)CO)C(O)=C1O  -34.4%
2. CC(C)(C)NCC(O)COc1cccc2c1CCC(=O)N2 (centres undefined)  -22.9%
3. CCC(CC)(CC(=O)Nc1cccc(/C=C/c2nc(C3CCC3)cs2)c1)C(=O)O  -22.5%
4. CC(C)Cc1ccc(C(C)C(=O)OCc2ccccn2)cc1 (centres undefined)  -17.6%
5. FC(F)(F)C(F)(F)C(F)(F)C(F)(F)C(F)(F)C(F)(F)C(F)(F)C(F)(F)Br  -14.2%
6. Nc1ccc(S(=O)(=O)Nc2nccs2)cc1  -14%
7. NNC(=O)CP(=O)(c1ccccc1)c1ccccc1  11.5%
8. CC[N+]1(CC)CCC(=C(c2ccccc2)c2ccccc2)C1C (centres undefined)  13%
9. NCCc1cnc[nH]1  13.4%
10. COCCOC(=O)C1=C(C)NC(C)=C(C(=O)OC/C=C/c2ccccc2)C1c1cccc([N+](=O)[O-])c1 (centres undefined)  17.5%
11. CC(=O)N[C@@H](CO)C(=O)N[C@@H](CC(=O)O)C(=O)N[C@@H](CCCCN)C(=O)N1CCC[C@H]1C(=O)O (Ac-SDKP-OH)  17.5%
12. CNC(=O)Oc1ccc2c(c1)[C@]1(C)CCN(C)[C@@H]1N2C  20.2%
13. C[C@@H]1C[C@H]2[C@@H]3CCC4=CC(=O)C=C[C@]4(C)[C@@]3(F)[C@@H](O)C[C@]2(C)[C@H]1C(=O)CO  20.4%
14. CCCc1nc(C)c2c(=O)[nH]c(-c3cc(S(=O)(=O)N4CCN(CC)CC4)ccc3OCC)nn12  25.4%
